# Assay results from the supplement of paper PMC6555819.
# System: RARa homodimer (NR concentration 270 nM)
# Test: PBM binding z-score (relative to random genomic background probes); higher = stronger binding; sequences stand for … in GC…GCGATTGACAGCGTAGAATGAAGG
# Outline: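 Antibodies against each partner of ligand-free nuclear receptor dimers (one per run) detected binding on custom Agilent 4×180K protein-binding microarrays after 1 h incubation. The double-stranded probes had 34-nt variable regions carrying direct-repeat seeds, single-nucleotide variants, half-site ablations and random human genomic background sequences. Binding z-scores, from regression-normalized fluorescence, use the random background probes as reference.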
row,Sequence,PBM binding z-score
1,CGAACTAGGTCAAGGACAGTGAGTCTCCGCACGC,-0.462
2,TCATATAGGTAAATGCTAGGTGACAGTCCGATCT,0.862
3,ATATGTAGGTTATCGTGTCATTCAGTTTGCGCAT,0.933
4,GCTTACGGGTCAAAGGTTATATCATGAATAGAAT,1.02
5,TCTTGTAGACCAACAGGAGGTTAAGAAAGATCGA,-0.189
6,TCTGCTAGGTCAACGCTGGTCAGCTAATCTGCTA,-1.41
7,ATCTCTAGGTTACAAGTTCAGTGAAAGAGAGGAC,1.88
8,CCTGCTGGGTCAATGGTCAGCTAAAGCAGCTCGC,-0.395
9,TCATATAGGTAAGCAGGTGAAAGTCCGTAAGTTA,0.214
10,CCTACTGGGCCAAAAAGGTCTTTGATGCCGATAA,-0.777
11,CGAACTAGGTCAAGGTCAAAGTCGGTTTGTGCCA,1.57
12,GTACCAAAGTGAATAGGTCGTTGATGAGTAGGCG,0.281
13,GGAACGAGGGCAAGTTCATAGCAGAGTTTGATGG,-0.259
14,ACTTACGGGGCAACGAGGTTATAGCACGCGTATA,0.365
15,GCTTACGGGGCAAAGGTTATAGCATGAATAGAAT,0.155
16,ATCTCTAGGTAAGACTGAGTTCAGTGAAGAACGC,0.634
17,ATCGAAAGGTCCTGAGGTGAGTATACAGAAAGGC,0.0282
18,TCGAGTAGGTTACCAATGGGGCATTGAGCTTTCT,-0.988
19,CCTACTGGGCCACGAAAGGTCATTGATTCAGTGA,1.7
20,CAAACTAGGTCACGAAAGGACAAAGTCGAATGAC,1.93

row,Sequence,PBM binding z-score
1,AGAATGAGGTAATTAAGATCAGGGAATTGCGGTC,-0.15
2,ACTAGCTGGTCAGCTGAGGTCACACACAATTCGG,0.527
3,ACTATTAGTGGAGACGAGGGCAACCGATAGGTTG,0.227
4,CAGACTAGGTCAAGGTCAAAGTCGGTTTGTGCCA,1.4
5,TTTTGTAGATCAATAGAGGTTAAGAAAGTGCGCT,1.45
6,CCTAGTTGGTTAGGAGGTCACACACCGGATATGA,1.79
7,CTGACTGGGGCAAGGTTACCATAACGCACAGCCA,0.104
8,GGAACGAGGGCAAAGTCGATAGCATCTGTCGACG,-0.247
9,TCATATATGTAATACAGGTGAAAGTCGGCATCTA,0.947
10,CAAACTAGGTCAAAGGTGAAAGTCGAGCCAACCA,1.09
11,CAAACTAGGTCAAGAGGTCTAAGTCCGCTTCCCG,0.497
12,TTACCAAGGTGAAAGGTCGTTGTTGCACGCCTTG,-0.175
13,CCGAGTTGGTTATGGGGCATTCAGGCAACGGTGA,0.692
14,CACCCTAGGTCAGGGCCAGTATAGGAGGAACGTT,-0.0281
15,AGAATGAGGTTATTAAGATCGGGGAATTGCGGTC,0.527
16,TGAATGATGTTAAAGATCAGGGAACGTGGCGTCG,0.502
17,CAGCCTAGGTCAGGGCCAGTACAGGAGGAACGTT,-0.614
18,TGAATGAGTTTATAAGATCAGGGAACGTTGCAAA,0.105
19,ATACCAAGGTAATCGTGAGGTCGTTGATACTAAC,-0.0819
